In the library only some 6.3% were active in any assay of this set; here they are far more common.
Spn DPM-DC inh: S. pneumoniae DPM-DC inhibitors, primary screen, biochemical, PK/LDH-coupled NADH fluorescence; diphosphomevalonate decarboxylase (Streptococcus pneumoniae D39); purified DPM-DC; AID 556, 2006; 65,000 tested, 0.49% active; calls only at 10 µM;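 active = the 320 compounds with the highest percent inhibition in the single-dose primary screen, excluding strongly autofluorescent ones, cut at about 32% in these data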;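 note: kinetic rate of NADH fluorescence loss reporting ADP formed by the decarboxylase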
Spn PMK inh: S. pneumoniae PMK inhibitors, primary screen, biochemical, mevalonate pathway, pilot trial included. phosphomevalonate kinase (Streptococcus pneumoniae D39). inhibition, % at 10 µM. 65,000 tested, 0.49% active. AID 539, 2006. purified PMK, PK/LDH-coupled NADH absorbance 340 nm;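 active = top-ranked compounds by inhibition in the single 10 µM screen, taking a fixed number of the strongest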;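 note: 0% = full reaction with DMSO carrier and 100% = background rate without enzyme reaction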
Fluor 339 460: intrinsic fluorescence of library compounds, ex339/em460 – biochemical, MLSMR library, data from DPM-DC assay, artefact control, profiling panel | compound autofluorescence, ex339/em460 nm, NADH buffer; active compounds read high; 1 = no-compound wells, NADH background | fluorescence fold increase at 10 µM | 65,000 tested, 5.5% active | AID 709, 2007;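 active = at 10 µM, mean starting fluorescence two-fold or more over control wells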;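 note: signal is the first read of a kinetic run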
Abs 340nm: compound light absorbance at 340 nm, profiling panel, artefact control, biochemical, MLSMR library, data from PS, PMK, MK assays | compound absorbance at 340 nm, fold over control | fold change at 10 µM | 65,000 tested, under 10 active;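 active = at 10 µM dose, initial 340 nm absorbance at least 2 fold that of control wells; inactive = change under 2 fold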;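 note: initial absorbance extrapolated from kinetic A340 decline of NADH oxidation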
NADH coupling: inhibitors of PK/LDH coupling enzymes, profiling panel, artefact control, biochemical, MLSMR library; AID 774, 2007; IC50, µM (series often up to 10 µM), inactives show top-dose inhibition; 65,000 tested, 0.02% active; coupled PK/LDH NADH assays, four targets;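 active = single-dose screening hits from any of four coupled enzyme assays that gave an IC50 when retested across doses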;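 note: the DPM-DC format reads NADH fluorescence rather than 340 nm absorbance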
Spn MK inh: S. pneumoniae MK inhibitors, primary screen, biochemical, PK/LDH-coupled NADH absorbance; purified MK, PK/LDH-coupled NADH absorbance 340 nm; mevalonate kinase [Streptococcus pneumoniae D39]; 65,000 tested, 0.48% active; inhibition, % at 10 µM;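 active = ranked among the strongest by inhibition in the single 10 µM screen, a fixed top-ranked set picked for dose follow-up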
Starred values were filed as active, the others as inactive; ! = a repeat was not active.

COc1ccc(CN2C(=O)c3ccccc3C2C(=O)NC2CCCC2)c(OC)c1 (stereo not given) was read as Spn DPM-DC inh inactive, Spn PMK inh 25.0*, Fluor 339 460 1.01, Abs 340nm 0.96, NADH coupling 3.0% and Spn MK inh 1.0.
For O=C(NCCCN1CCCCC1)C1(S(=O)(=O)c2ccc(Cl)cc2)CC1 the results were Spn DPM-DC inh inactive, Spn PMK inh 1.0, Fluor 339 460 1.09, Abs 340nm 1.03, NADH coupling 0.0% and Spn MK inh 0.0.
Screening Cc1cccn2c(=O)c3cc(C(=O)NCC4CCCO4)n(C)c3nc12 (stereo not given) returned Spn PMK inh 11.0, Fluor 339 460 5*, Abs 340nm 1.1, NADH coupling 9.0% and Spn MK inh 7.0.
O=C(O)CCC(=O)Nc1ccc(-c2nnc(-c3ccco3)o2)cc1 was read as Spn PMK inh 4.0, Fluor 339 460 2.14*, Abs 340nm 1.09, NADH coupling 3.0% and Spn MK inh 2.0.
Screening CCCCc1nc2sc3c(c2c(=O)[nH]1)CCC3 returned Spn DPM-DC inh inactive, Spn PMK inh 3.0, Fluor 339 460 1.09, Abs 340nm 1.02, NADH coupling 2.0% and Spn MK inh 2.0.
CCN(C(=O)COc1ccccc1)c1nnc(-c2cccnc2)s1 was read as Spn DPM-DC inh inactive, Spn PMK inh 0.0, Fluor 339 460 1.07, Abs 340nm 1.03, NADH coupling 5.0% and Spn MK inh 15.0.
For Cc1ccc2c(c1)-c1cc(C)nn1C(c1sccc1C)N2 (stereo not given) the results were Spn DPM-DC inh inactive, Spn PMK inh 8.0, Fluor 339 460 2.2*, Abs 340nm 1.02, NADH coupling 14.0% and Spn MK inh 12.0.
`N#Cc1c(N)n(CCCN2CCOCC2)c2nc3ccccc3nc12` gave Spn PMK inh 6.0, Fluor 339 460 3.85*, Abs 340nm 1.02, NADH coupling 5.0% and Spn MK inh 4.0.
For CCOc1ccc2[nH]c(=O)c(CN(CCc3ccccc3)C(=O)c3cnccn3)cc2c1 the results were Spn DPM-DC inh inactive, Spn PMK inh 16.0, Fluor 339 460 1.39, Abs 340nm 1.08, NADH coupling 5.0% and Spn MK inh 0.0.
`C=CCNS(=O)(=O)c1ccc(OCC(=O)OCC)cc1` gave Spn DPM-DC inh inactive, Spn PMK inh 1.0, Fluor 339 460 1.1, Abs 340nm 1.03, NADH coupling 4.0% and Spn MK inh 6.0.
CCOc1ccc2[nH]c(=O)c(C(c3nnnn3C3CCCCC3)N3CCN(C)CC3)cc2c1 (stereo not given) was read as Spn PMK inh 18.0, Fluor 339 460 4.44*, Abs 340nm 1.03, NADH coupling 12.0% and Spn MK inh 6.0.
Screening N#Cc1c(C(F)(F)F)cc(-c2ccco2)nc1SCc1ccncc1 returned Spn DPM-DC inh active, Spn PMK inh 7.0, Fluor 339 460 2.57*, Abs 340nm 1.07, NADH coupling 18.0% and Spn MK inh 8.0.
CC(CC1C(C#N)=C(N)OC2=C1C(=O)CCC2)c1ccccc1 (stereo not given) was read as Spn DPM-DC inh inactive, Spn PMK inh 15.0, Fluor 339 460 1.1, Abs 340nm 1.03, NADH coupling 7.0% and Spn MK inh 5.0.
For CCOc1ccc(C2CC(=O)NC(SCC(=O)OC)=C2C#N)cc1 (stereo not given) the results were Spn DPM-DC inh inactive, Spn PMK inh 2.0, Fluor 339 460 1.07, Abs 340nm 1.04, NADH coupling 3.0% and Spn MK inh 6.0.
Screening CCOc1ccc(C2C=C(c3ccc(C)cc3)Nc3nnnn32)cc1 (stereo not given) returned Spn DPM-DC inh inactive, Spn PMK inh 5.0, Fluor 339 460 1.19, Abs 340nm 1.04, NADH coupling 6.0% and Spn MK inh 14.0.
Nc1nc(NCc2ccccc2)nc(-c2ccccc2)n1 was read as Spn DPM-DC inh inactive, Spn PMK inh 6.0, Fluor 339 460 1.06, Abs 340nm 1.02, NADH coupling 3.0% and Spn MK inh 3.0.
For O=C(c1ccccc1)c1ccc2nc(N3CCN(C(=O)c4ccco4)CC3)c3nncn3c2c1 the results were Spn DPM-DC inh inactive, Spn PMK inh 2.0, Fluor 339 460 1.16, Abs 340nm 1.1, NADH coupling 5.0% and Spn MK inh 7.0.
CCCn1c(=N)n(CC(O)COc2cccc(C)c2)c2ccccc21 (stereo not given) was read as Spn DPM-DC inh inactive, Spn PMK inh 4.0, Fluor 339 460 1.1, Abs 340nm 1.02, NADH coupling 3.0% and Spn MK inh 4.0.
Screening COc1ccc2c(c1)-c1ccccc1S(=O)(=O)N2C(C)=O returned Spn DPM-DC inh active, Spn PMK inh 7.0, Fluor 339 460 3.65*, Abs 340nm 1.03, NADH coupling 15.0% and Spn MK inh 0.0.
`CCCCOC(=O)c1cc(=O)[nH]c2ccccc12` gave Spn DPM-DC inh inactive, Spn PMK inh 10.0, Fluor 339 460 2.12*!, Abs 340nm 1.06, NADH coupling 8.0% and Spn MK inh 6.0.
`COC(=O)c1sc2nc3c(cc2c1N)COC(C)(C)C3` gave Spn DPM-DC inh inactive, Spn PMK inh 0.0, Fluor 339 460 1.53, Abs 340nm 1.07, NADH coupling 9.0% and Spn MK inh 25.0.
Screening c1ccc(N2CCOCC2)c(Nc2nc3ccccc3n3cnnc23)c1 returned Spn DPM-DC inh inactive, Spn PMK inh 8.0, Fluor 339 460 1.19, Abs 340nm 1.08, NADH coupling 4.0% and Spn MK inh 0.0.
`CCOC(=O)C1CCCN(C(=O)Cn2cccc2C(=O)c2ccccc2)C1` (stereo not given) gave Spn DPM-DC inh inactive, Spn PMK inh 12.0, Fluor 339 460 1.02, Abs 340nm 1.04, NADH coupling 4.0% and Spn MK inh 0.0.
Screening COC(=O)c1oc2ccccc2c1NC(=O)CN1CCCC1 returned Spn DPM-DC inh inactive, Spn PMK inh 10.0, Fluor 339 460 1.12, Abs 340nm 1.01, NADH coupling 5.0% and Spn MK inh 5.0.
For CCCc1cc(N2CCCC2)n2nc(C)c(-c3ccccc3)c2n1 the results were Spn DPM-DC inh inactive, Spn PMK inh 0.0, Fluor 339 460 2.88*, Abs 340nm 1.01, NADH coupling 4.0% and Spn MK inh 10.0.
